The results in this text go back to paper PMC7862700, “An all-to-all approach to the identification of sequence-specific readers for epigenetic DNA modifications on cytosine”.

What all share (assay): DAPPL (digital affinity profiling via proximity ligation, sequencing); 10 mM Tris-HCl pH 7.5, 50 mM NaCl, 1 mM DTT, 4% glycerol, room temperature, 30 min; GST-TFs on glutathione beads, 16-mer random dsDNA library, 0.1% formaldehyde crosslink after washing; high values mean tight binding
Holding throughout (details): protein: recombinant; tags: N-terminal GST; dsDNA, one strand shown

One experiment addresses T1, FLI1 (Homo sapiens, UniProt Q01543 1-452).
T1 sequence: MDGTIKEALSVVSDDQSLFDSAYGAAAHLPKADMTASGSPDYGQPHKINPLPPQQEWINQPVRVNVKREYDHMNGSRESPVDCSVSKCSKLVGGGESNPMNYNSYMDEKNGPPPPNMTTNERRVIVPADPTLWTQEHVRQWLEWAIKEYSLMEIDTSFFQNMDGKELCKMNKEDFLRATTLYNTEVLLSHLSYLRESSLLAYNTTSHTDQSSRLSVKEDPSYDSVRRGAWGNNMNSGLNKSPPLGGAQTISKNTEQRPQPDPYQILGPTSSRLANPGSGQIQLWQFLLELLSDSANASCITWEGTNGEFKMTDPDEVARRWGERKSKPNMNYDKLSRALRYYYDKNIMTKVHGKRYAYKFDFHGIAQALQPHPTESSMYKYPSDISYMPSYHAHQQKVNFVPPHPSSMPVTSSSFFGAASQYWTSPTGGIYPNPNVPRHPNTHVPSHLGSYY
In outline:
(§1)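 Each value of binding signal is a hexamer's read frequency for a factor divided by the same hexamer's frequency in the tag-only sample. Barcoded, bead-captured GST fusions of human transcription factors made in yeast were pooled with that sample and incubated with 200 nmole of a random double-stranded 16-mer DNA library in Tris/NaCl/DTT/glycerol buffer at room temperature for 30 min. Washing, 0.1% formaldehyde crosslinking, proximity ligation, PCR and Illumina NextSeq500 sequencing followed.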

For the next experiment, the target named is T2, ELK1 (Homo sapiens, UniProt P19419 1-428).
T2 sequence: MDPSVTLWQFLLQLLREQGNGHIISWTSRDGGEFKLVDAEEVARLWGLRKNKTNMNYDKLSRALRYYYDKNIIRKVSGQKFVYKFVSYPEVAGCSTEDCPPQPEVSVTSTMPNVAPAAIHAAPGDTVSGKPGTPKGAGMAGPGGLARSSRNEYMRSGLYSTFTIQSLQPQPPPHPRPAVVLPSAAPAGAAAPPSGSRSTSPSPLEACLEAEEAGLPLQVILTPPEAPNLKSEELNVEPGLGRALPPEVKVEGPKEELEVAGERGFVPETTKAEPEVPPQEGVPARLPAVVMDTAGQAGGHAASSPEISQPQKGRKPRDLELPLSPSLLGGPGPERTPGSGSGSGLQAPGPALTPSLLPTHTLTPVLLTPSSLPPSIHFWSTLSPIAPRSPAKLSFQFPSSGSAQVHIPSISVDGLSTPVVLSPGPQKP
In outline:
as §1

In the next experiment the target is T3, GABPA (Homo sapiens, UniProt Q06546 1-454).
T3 sequence: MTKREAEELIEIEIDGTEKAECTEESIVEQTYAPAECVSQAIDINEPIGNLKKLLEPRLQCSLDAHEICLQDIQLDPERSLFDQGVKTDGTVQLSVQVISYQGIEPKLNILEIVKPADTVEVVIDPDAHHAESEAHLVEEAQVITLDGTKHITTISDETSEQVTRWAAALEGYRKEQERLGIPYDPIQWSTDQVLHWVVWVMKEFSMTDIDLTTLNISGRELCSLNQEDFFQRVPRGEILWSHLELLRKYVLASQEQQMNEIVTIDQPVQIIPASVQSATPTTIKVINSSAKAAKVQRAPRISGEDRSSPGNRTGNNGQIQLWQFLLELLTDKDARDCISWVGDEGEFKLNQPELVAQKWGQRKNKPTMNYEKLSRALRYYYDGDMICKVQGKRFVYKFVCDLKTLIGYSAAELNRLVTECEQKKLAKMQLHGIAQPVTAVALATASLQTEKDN
In outline:
as §1

The target in the next experiment is T4, ERG (Homo sapiens, UniProt P11308 1-479).
T4 sequence: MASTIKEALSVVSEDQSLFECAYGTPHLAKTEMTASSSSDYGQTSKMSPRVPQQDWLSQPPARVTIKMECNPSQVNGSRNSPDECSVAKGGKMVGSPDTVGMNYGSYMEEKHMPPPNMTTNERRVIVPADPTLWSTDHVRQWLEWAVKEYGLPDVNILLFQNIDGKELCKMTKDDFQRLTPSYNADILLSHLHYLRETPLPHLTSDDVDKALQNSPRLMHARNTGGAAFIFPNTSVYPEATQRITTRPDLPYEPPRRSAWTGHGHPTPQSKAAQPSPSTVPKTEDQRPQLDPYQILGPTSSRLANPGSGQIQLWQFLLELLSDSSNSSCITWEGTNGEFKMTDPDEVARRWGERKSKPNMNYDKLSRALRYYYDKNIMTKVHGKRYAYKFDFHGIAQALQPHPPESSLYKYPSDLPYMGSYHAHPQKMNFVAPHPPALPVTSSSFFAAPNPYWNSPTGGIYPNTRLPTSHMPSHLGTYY
In short, it runs like this:
as §1

Another experiment addresses ELF1 (Homo sapiens, UniProt P32519 1-619). In short, it runs like this: as §1
The target of a further experiment is T5, EHF (Homo sapiens, UniProt Q9NZC4 1-300).
T5 sequence: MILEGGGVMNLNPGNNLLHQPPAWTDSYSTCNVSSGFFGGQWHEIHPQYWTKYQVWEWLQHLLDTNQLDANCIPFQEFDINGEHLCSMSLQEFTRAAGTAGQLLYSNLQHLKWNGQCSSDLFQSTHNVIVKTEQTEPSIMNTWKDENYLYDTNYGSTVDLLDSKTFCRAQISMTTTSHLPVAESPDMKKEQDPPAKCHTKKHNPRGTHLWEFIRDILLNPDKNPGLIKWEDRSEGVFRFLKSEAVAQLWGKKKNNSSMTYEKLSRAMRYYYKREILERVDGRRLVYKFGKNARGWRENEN
In short, it runs like this: as §1

A further experiment deals with SPI1 (Homo sapiens, UniProt P17947 1-270). In outline:
as §1

A further experiment has as its target SPIB (Homo sapiens, UniProt Q01892 1-262). In outline:
as §1

Another experiment concerns the target T6, ELK3 (Homo sapiens, UniProt P41970 1-407).
T6 sequence: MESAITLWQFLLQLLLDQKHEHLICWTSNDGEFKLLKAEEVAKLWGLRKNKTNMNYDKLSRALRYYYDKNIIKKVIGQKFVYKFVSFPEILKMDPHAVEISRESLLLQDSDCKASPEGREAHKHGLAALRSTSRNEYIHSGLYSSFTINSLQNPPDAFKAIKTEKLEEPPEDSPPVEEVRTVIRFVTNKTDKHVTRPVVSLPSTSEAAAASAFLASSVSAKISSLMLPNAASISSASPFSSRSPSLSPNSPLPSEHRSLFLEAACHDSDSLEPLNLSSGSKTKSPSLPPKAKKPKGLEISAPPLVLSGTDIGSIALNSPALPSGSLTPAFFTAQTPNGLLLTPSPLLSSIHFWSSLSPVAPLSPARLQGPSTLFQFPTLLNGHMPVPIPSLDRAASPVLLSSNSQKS
In short, it runs like this:
as §1

The next experiment deals with T7, FEV (Homo sapiens, UniProt Q99581 1-238).
T7 sequence: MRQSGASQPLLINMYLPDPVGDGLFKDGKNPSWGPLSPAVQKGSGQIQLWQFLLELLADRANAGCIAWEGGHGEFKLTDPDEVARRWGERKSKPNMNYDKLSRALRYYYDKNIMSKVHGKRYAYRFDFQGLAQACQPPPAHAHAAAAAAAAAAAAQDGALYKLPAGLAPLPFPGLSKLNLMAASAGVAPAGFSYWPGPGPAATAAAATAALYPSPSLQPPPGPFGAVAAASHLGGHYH
In short, it runs like this:
as §1

In another experiment the target is T8, SPIC (Homo sapiens, UniProt Q8N5J4 1-248).
T8 sequence: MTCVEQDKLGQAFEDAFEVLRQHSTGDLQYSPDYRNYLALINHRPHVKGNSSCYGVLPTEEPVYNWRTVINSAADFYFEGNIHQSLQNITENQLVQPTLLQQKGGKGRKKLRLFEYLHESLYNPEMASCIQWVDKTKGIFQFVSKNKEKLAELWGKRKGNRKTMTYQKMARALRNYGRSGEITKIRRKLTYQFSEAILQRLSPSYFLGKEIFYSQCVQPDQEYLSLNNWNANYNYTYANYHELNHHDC
In short, it runs like this:
as §1

In another experiment the target is ELF4 (Homo sapiens, UniProt Q99607 1-663). In short, it runs like this: as §1
Chain of ELF4 (Q99607 whole entry): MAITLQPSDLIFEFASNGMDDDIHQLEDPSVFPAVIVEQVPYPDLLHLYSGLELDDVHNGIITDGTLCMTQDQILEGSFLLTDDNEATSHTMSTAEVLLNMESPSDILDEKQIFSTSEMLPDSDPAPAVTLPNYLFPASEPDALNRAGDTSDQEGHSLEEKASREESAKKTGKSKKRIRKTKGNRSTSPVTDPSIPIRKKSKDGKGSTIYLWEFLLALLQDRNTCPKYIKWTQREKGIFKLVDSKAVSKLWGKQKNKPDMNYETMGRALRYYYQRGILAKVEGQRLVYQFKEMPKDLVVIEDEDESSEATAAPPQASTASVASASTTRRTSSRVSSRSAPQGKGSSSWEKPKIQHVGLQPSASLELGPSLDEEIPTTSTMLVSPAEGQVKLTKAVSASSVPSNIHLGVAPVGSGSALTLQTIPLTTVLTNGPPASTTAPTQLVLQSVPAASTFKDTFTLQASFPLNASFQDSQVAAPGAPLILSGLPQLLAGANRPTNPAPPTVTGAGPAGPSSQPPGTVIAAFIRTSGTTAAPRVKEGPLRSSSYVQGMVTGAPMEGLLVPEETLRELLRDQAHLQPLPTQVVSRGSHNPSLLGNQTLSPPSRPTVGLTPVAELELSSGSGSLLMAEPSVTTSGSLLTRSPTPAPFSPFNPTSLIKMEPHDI

Chain of SPIB (Q01892 whole entry): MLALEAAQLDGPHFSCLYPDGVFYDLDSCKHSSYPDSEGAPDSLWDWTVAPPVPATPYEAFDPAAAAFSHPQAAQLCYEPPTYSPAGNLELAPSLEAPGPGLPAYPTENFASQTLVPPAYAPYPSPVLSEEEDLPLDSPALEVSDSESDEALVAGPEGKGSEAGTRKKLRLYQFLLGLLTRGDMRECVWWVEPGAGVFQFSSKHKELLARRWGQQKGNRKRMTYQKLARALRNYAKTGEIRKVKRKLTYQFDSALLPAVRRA
Chain of ELF1 (P32519 whole entry): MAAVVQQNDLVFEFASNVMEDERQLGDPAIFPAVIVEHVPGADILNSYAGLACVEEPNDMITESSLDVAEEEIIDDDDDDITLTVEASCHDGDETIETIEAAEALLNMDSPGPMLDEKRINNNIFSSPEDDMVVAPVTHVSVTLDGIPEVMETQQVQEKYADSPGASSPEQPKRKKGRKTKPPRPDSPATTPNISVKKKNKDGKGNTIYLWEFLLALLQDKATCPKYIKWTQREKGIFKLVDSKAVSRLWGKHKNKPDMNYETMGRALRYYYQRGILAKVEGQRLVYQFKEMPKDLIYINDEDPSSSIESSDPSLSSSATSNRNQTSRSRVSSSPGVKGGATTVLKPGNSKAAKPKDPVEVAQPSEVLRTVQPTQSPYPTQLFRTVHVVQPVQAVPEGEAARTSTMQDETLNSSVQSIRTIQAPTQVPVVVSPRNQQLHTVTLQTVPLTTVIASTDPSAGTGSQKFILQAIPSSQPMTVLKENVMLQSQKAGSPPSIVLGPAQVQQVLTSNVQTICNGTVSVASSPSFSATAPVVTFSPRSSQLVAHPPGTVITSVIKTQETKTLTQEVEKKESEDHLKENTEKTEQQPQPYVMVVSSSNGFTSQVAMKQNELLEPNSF

Consider ACCCCT, for which the binding signal in the experiment with FLI1 is 1.11 fold enrichment (6-mer frequency, TF over GST control); with ELK1, 1.07 fold enrichment (6-mer frequency, TF over GST control); in the experiment with GABPA, 1.04 fold enrichment (6-mer frequency, TF over GST control); in the experiment with ERG it was 1.01 fold enrichment (6-mer frequency, TF over GST control); with ELF1, 1.16 fold enrichment (6-mer frequency, TF over GST control); with EHF, 1.09 fold enrichment (6-mer frequency, TF over GST control). The binding signal with SPI1 is 1.1 fold enrichment (6-mer frequency, TF over GST control); in the experiment with SPIB, 1.08 fold enrichment (6-mer frequency, TF over GST control); in the experiment with ELK3, 1.08 fold enrichment (6-mer frequency, TF over GST control); with FEV it was 1.08 fold enrichment (6-mer frequency, TF over GST control); in the experiment with SPIC, 1.05 fold enrichment (6-mer frequency, TF over GST control); in the experiment with ELF4 it was 1.09 fold enrichment (6-mer frequency, TF over GST control).
